PubChem BioAssay AID1863 (Southern Research Specialized Biocontainment Screening …, 2009)
Screen size: about 300,000 compounds; about 480 (0.16%) were called active.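 The calls were made as follows: active = inhibition over 29.93%, a cutoff 3 SD above the screen mean, later confirmed by dose response; inconclusive = inhibition over 29.93% but no dose response follow-up; inactive = inhibition at most 29.93% or unconfirmed.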 Only a sample is shown. Results with a measured potency or affinity are listed apart.

Assay: PhoP-dependent GFP reporter repression – Salmonella Typhimurium, primary screen (AID 1863);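 also: 0% = low Mg2+ inducing control and 100% = high Mg2+ repressing control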
Settings: S. Typhimurium PhoP-regulated promoter GFP reporter, 4 h; at 50 µM; stronger effect = higher value

inhibition, inactive:
Cc1ccc(SC2=C(Sc3ccc(C)cc3)C(=O)c3ccccc3C2=O)cc1 4.97%
O=S1(=O)N=C(SCCO)c2ccccc21 -8.43%
CCn1c(SCC(=O)NCCc2ccccc2)nc2c([nH]c3ccccc32)c1=O -1.21%
CCCc1nc2ccc(NC(=O)NCCC(=O)OCC)cc2c(=O)n1Cc1cccc(Cl)c1 6.26%
O=C(NOC(=O)c1ccccc1F)c1ccc(OC(F)F)cc1 -1.76%
Cn1c(COc2ccccc2O)[n+](C)c2ccccc21 19.1%
CCCCCOC(=O)Cn1c(=O)oc2ccc(C)cc21 8.75%
O=C(O)Cn1c(COc2ccc(Cl)cc2)nc2ccccc21 -9.39%
CCCCOC(=O)Cn1c2ccc(OC)cc2c2nc3ccccc3nc21 -30.4%
CCCCCCCCCCOC(=O)Cn1c(COc2ccccc2C)[n+](C)c2ccccc21 13.3%
CCOC(=O)Cn1c(=N)n(CCOc2cccc(C)c2)c2ccccc21 -6.78%
CCCCOC(=O)Cn1c(=O)n(CC(=O)OCCCC)c2ccccc21 1.46%
CCCCc1n(CC(=O)c2ccc(Cl)cc2)c2ccccc2[n+]1C 7.69%
Cc1onc(-c2c(Cl)cccc2Cl)c1C(=O)Nc1ccc2c(c1)OCO2 5.51%
CN1CCN(NC(=S)NC2CCCCC2)CC1 2.99%
CC1(c2ccncc2)Nc2ccccc2-c2nc3ccccc3n21 (stereo not drawn) 4.56%
CC1CCCCC1NC(=O)CNC(=O)c1cccs1 (stereo not drawn) 0.65%
COC(=O)c1cc(OC)c(OC)cc1NC(=S)N1CCN(Cc2ccccc2)CC1 -2.33%
CCN(Cc1ccccc1)Cc1ccc(OCc2ccccc2)cc1 -0.23%
CC(=O)c1ccc(OCc2cc(C(=O)N3CCN4CCCC4C3)no2)cc1 (stereo not drawn) -1.66%
CCCCCCOc1ccc(C(=O)O)cc1 -7.54%
CCCCOC(=O)Cn1c(=N)n(CCC)c2ccccc21 8.26%
CCCCOC(=O)Cn1c(=O)oc2ccc(C)cc21 1.86%
CCCCCOC(=O)Cn1c(=O)oc2ccccc21 5.08%
CCN(CC)CCN1C(=O)c2ccccc2NC1c1cccc(F)c1 (stereo not drawn) -1.91%
CCN(c1ccc(NC(=O)COC(=O)/C=C/c2cccs2)cc1)C(C)C 1.21%
CCOc1ccc(S(=O)(=O)N(CCO)CCO)cc1-c1nc2c(C(C)(C)C)nn(C)c2c(=O)[nH]1 6.61%
OCCNCCCOc1ccc(Cl)cc1Br 9.05%
Cc1cc(Br)ccc1OCCNCc1ccccc1 5.75%
Clc1ccc(OCCCNCc2ccccc2)c2ccccc12 13.7%
CCc1cc(OCCCCNCc2ccccc2)ccc1Cl -6.28%
COCCNCCCOc1ccc(Br)cc1Cl 2.25%
COCCCNCCCOc1ccc(Cl)cc1Br 16.4%
